IL1B secr inh: blocks inflammasome-driven IL-1 beta release. THP-1 LPS/ATP IL-1B secretion, AlphaLISA, 16 h; active compounds read low. 360,000 compounds, 4.7% hits. activity change, % at 57.5 µM; in the data active means activity change below about -50%; inconclusive means mostly about -30% to -49%
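Secreted IL-1B measured by AlphaLISA bead assay after 16 h compound exposure of THP-1 cells; compounds (final up to 57.5 uM) added 1 h before LPS (250 ng/mL) and ATP (1.25 mM) stimulation; lower signal means less secretion.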
DRD3 agonist: activates the human D3 dopamine receptor; 410,000 compounds, 0.58% hits; P35462; D3R DiscoveRx beta-arrestin cells, luminescence, 90 min; max activation, %; in the data active means max activation above about 30%
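Agonist-mode cell screen: cells plated at 1500/well and incubated overnight at 37 °C, then exposed to library compounds for 90 min at 37 °C. Detection reagent was added for 30–60 min at room temperature, and luminescence was read.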
TDP1 cell CPT: DT40-hTDP1 cell growth loss with CPT | 420,000 compounds, 12% hits | chicken DT40 Tdp1-/-;hTDP1 cells + 20 nM CPT, ATP luminescence, 48 h | Potency, µM (top dose mostly 46.2 µM), most hits filed as inhibitors | AID 686979; further: nearly all actives have a fitted effect of over 55% in size
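Chicken DT40 Tdp1-/- cells complemented with human TDP1, 400 cells/well, exposed to compounds plus 20 nM camptothecin for at least 48 h at 37 C; viability read as ATP content by CellTiter-Glo luminescence.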
D3 antag: D3 dopamine receptor (human) antagonism; P35462; D3R cells, DiscoveRx beta-arrestin luminescence, antagonist mode; active compounds read low; max response, negative = inhibition, %; 360,000 compounds, 2.5% hits; AID 652054; in the data active means max response below about -50%; inconclusive means no clear call, values can overlap the other calls
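Cells plated overnight at 1500 cells/well, then exposed to library compounds with dopamine controls for 90 minutes at 37 degrees C. DiscoveRx reagent added for 30–60 minutes at room temperature; luminescence read, quantitative HTS format.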
DT40 TDP1 no CPT: qHTS for Inhibitors of human tyrosyl-DNA phosphodiesterase 1 (TDP1): qHTS in cells in absence of CPT | DT40 Tdp1-/- hTDP1 cells, no CPT, ATP luminescence, 48 h | Potency, µM (doses to about 46.2 µM), actives largely listed as inhibitors | 420,000 compounds, 15% hits; further: nearly all actives have a fitted effect of over 55% in size
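Chicken DT40 Tdp1-/- cells complemented with human TDP1, screened without camptothecin (DMSO vehicle only), 400 cells/well. Compounds pin-transferred, cells incubated at 37 °C for at least 48 hr. Growth read as ATP-dependent luminescence (CellTiter-Glo, 30 min at RT).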
ClpP mod: qHTS Assay for Activators of ClpP; ATP-dependent Clp protease proteolytic subunit (Bacillus subtilis (strain 168)), P80244; purified B. subtilis ClpP, FRET peptide cleavage, 20 min; Potency, µM (series often up to 57.5 µM); 340,000 compounds, 1.9% hits; active means well fitted falling curve with a large enough effect; inconclusive means small, poorly fitted or top-dose-only effect; inactive means no such curve, though single readings can be large or run the other way; further: the source files actives as falling curves though it sought activators and does not explain the sign; nearly all actives have a fitted effect of over 65% in size
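FRET quenching reversal measured ClpP activation: 10 microg/mL B. subtilis ClpP at pH 8 with the FRET-FV decapeptide, read at 430 nm after 320 nm excitation. The 20-min minus 0-min signal was scaled between DMSO/no-enzyme wells and ADEP (5.8 microM final).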
Hits are given with their value; i = inactive; ? = inconclusive; nt = no result shown; ! = not confirmed by another sample; [ ] = remark or other dose. Hits are enriched below; roughly 21% of the tested compounds scored in any of these assays. Unless noted, the call rests on the fitted dose curve; in most records, active means well fitted inhibition curve with a large enough effect; inconclusive means small, poorly fitted or top-dose-only effect; inactive means flat fitted curve, though single readings scatter.

SMILES	IL1B secr inh	DRD3 agonist	TDP1 cell CPT	D3 antag	DT40 TDP1 no CPT	ClpP mod
CNC(=O)C(=O)N/N=C/c1cccnc1	i	i	i	i	i	i
COC(=O)c1c(-c2cccc(C)c2)csc1NC(=O)C1CCCO1 (stereo not drawn)	i	i	?	i	18µM	i
COc1ccccc1NC(=O)C(C)OC(=O)C1CC(=O)N(Cc2ccco2)C1 (stereo not drawn)	i	i	i	i	i	i
CC(C)COc1cccc(C(=O)N(CC(=O)Nc2ccccc2C(F)(F)F)Cc2ccco2)c1	i	i	?	i	18.4µM	i
CC(c1ccccc1)N1CCn2c(nc3cc(NC(=O)c4cccs4)ccc32)C1 (stereo not drawn)	nt	i	26µM	i	?	i
CC(C)OC(=O)c1cccnc1N1CCN(c2cccc(Cl)c2)CC1	i	i	?	i	16µM	i
O=C(NC(Cc1ccccc1)C(=O)N1CCN(S(=O)(=O)c2ccccc2)CC1)c1ccccc1 (stereo not drawn)	i	i	?	i	i	i
CSCCC(c1nc2ccccc2[nH]1)n1c(C)nc2ccccc21 (stereo not drawn)	i	i	i	i	i	i
COc1ccc([C@@H]2CC=C(C(=O)O)[C@H](c3cccc(Cl)c3)N2S(=O)(=O)c2ccccc2C)cc1	i	i	i	i	i	i
Cc1c(NS(=O)(=O)c2ccc(C(C)(C)C)cc2)c(=O)n(-c2ccccc2)n1C	nt	i	i	nt	i	i
CC(=O)OCC1(C)CN(c2ccccc2)N(C(=O)c2ccc(F)cc2)C1=O (stereo not drawn)	i	i	?	i	?	i
COc1ccccc1N1CCN(C(=O)C2CCN(S(=O)(=O)c3ccccc3)CC2)CC1	i	i	i	?	i	i
C=CC[C@@H](Cc1ccc(F)cc1)C(=O)OC[C@H]1CCCN1C(=O)[C@@H](CC=C)CC(=O)N[C@H](CO)Cc1ccccc1	i	i	?	i	?	i
Cc1cc(NC(=O)CSc2nccn2-c2cccc(C)c2C)no1	i	i	?	i	21µM	nt
COc1ccc2ccccc2c1/C=N/NC(=O)c1nnn(-c2nonc2N)c1C(C)C	i	i	i	i	?	nt
COc1ccc(S(=O)(=O)N(C)C)cc1NC(C)C(=O)Nc1cccc(C#N)c1 (stereo not drawn)	i	i	i	i	i	nt
O=C(Cn1cc(C(=O)C(=O)N2CCOCC2)c2ccccc21)Nc1cccc(C(F)(F)F)c1	i	i	?	i	?	i
CCc1ccc(NC(=O)CCCc2nc(-c3ccco3)no2)cc1	nt	i	?	nt	?	i
ClCC(CNCc1ccccc1)c1ccccc1 (stereo not drawn)	i	i	i	-55.4	i	nt
OC[C@@H]1CN(Cc2ccccc2)C[C@H](n2cnc3c(NCc4ccc(F)cc4)ncnc32)O1	i	i	?	i	?	i
CC(=O)Oc1ccc2c(=O)c(-c3nc4ccccc4s3)coc2c1	i	i	i	i	i	nt
CCC(=O)N1CCc2cc(Br)cc(S(=O)(=O)CCC(=O)N(C)c3cccc(C)c3)c21	nt	i	?	nt	?	i
COc1ccccc1CNCc1ccc(OC)c2ccccc12	-81.9	i	?	i	16.4µM	i
CCOc1ccc(Nc2nc(N)c([N+](=O)[O-])c(N3CCN(C)CC3)n2)cc1	i	i	?	i	i	i
Cc1cccc(-n2ncc3c(Nc4ccc(C)c(Cl)c4)ncnc32)c1	nt	i	18.4µM	nt	18.4µM	i
SMILES	IL1B secr inh	DRD3 agonist	TDP1 cell CPT	D3 antag	DT40 TDP1 no CPT	ClpP mod
Cc1cc(C(=O)N2CCN(c3ccccc3Cl)CC2)c(C)o1	?	i	21µM	i	12µM	nt
CCCSc1nc(-c2ccccc2)cc(C(F)(F)F)c1C#N	i	i	?	i	?	?
CC(C)CCNC(=O)CN1C(=O)CSc2ccc(S(=O)(=O)N3CCC(C)CC3)cc21	nt	i	?	nt	?	i
O=C(Nc1cccc(Cl)c1)Nc1nnc(CC2=CCCCC2)s1	i	33	4.6µM	i	18µM	i
COc1cc(-c2ccc3oc(-c4ccsc4)c(C#CC4(O)CCCCC4)c3c2)cc(OC)c1OC	nt	36	?	i	?	i
CC1(C)CC(=O)C(C=Nc2ccc(C(=O)c3ccccc3)cc2N=CC2=C(O)CC(C)(C)CC2=O)=C(O)C1	i	i	?	-118	?	nt
CCC(C)[C@H]1CNCCN1CCc1cccc2ccccc12 (stereo partly drawn)	i	i	16µM	i	?	i
Cc1ccc(C(=S)N2CCCCCC2)cc1	i	i	16µM	i	23µM	i
O=C(c1ccco1)N1CCC[C@@]2(CCN(c3ncccn3)C2)C1	nt	nt	i	nt	i	nt
C[C@@H]1NC(=O)N[C@@H]1CCCCCC(=O)O	-102	i	i	i	i	i
NC(=O)c1ccccc1NC(=O)NC1CCCCC1	i	i	i	i	i	i
CC1(c2ccc(Cl)cc2)NC(=O)N(CC(=O)N2CCc3ccccc32)C1=O (stereo not drawn)	i	i	25.9µM	i	?	i
COc1cccc(C(=O)OCC(=O)NC(=O)NC2CCCC2)c1O	i	i	i	i	i	nt
Cc1ccc(N2CC(NC(=O)/C=C\c3ccc4c(c3)OCO4)CC2=O)cc1 (stereo not drawn)	nt	i	i	nt	?	i
CCOc1cc(/C=N/NC(=O)c2cc(-c3cccc(OC)c3)nc3ccccc23)ccc1O	i	35	8.2µM	i	1.3µM	nt
COC(=O)c1ccc(Cl)cc1NC(=O)N(Cc1ccc(C)o1)C1CCN(C(C)=O)CC1	nt	i	?	nt	14.6µM	i
Cc1cc(C)nc(N/N=C/c2sccc2C)n1	i	i	?	i	?	nt
CCOc1ccccc1N1CCN(Cc2ccc(Br)s2)CC1	i	i	?	-95	?	i
CCOCCCNC(=O)Cn1ncc2c([nH]c3ccc(C)cc32)c1=O	nt	i	?	nt	i	?
CCCOc1ccc(CNC(=O)Cn2cc3c(n2)-c2c(oc(C(=O)N4CCOCC4)c2C)CC3)cc1	nt	i	?	nt	23.1µM	i

Compound activity as filed in PubChem.
